We go through 6 molecules from PubChem BioAssay (EPA / NIEHS).

The source made the active and inactive calls. The calls were made as follows: active = hit-call score of the fitted dose curve at least 0.9, where 1 is the maximum; inactive = score below 0.9.

Read-out in test [1]: TIMP metallopeptidase inhibitor 1 (TIMP1), TIMP1 (gene 7076)
Description: BSK_hDFCGF_TIMP1: BioMAP Diversity Plus: hDFCGF Assay for TIMP metallopeptidase inhibitor 1 (TIMP1) Biomarker Activity (AID 2283062). The following applies: primary human foreskin fibroblasts; actives raise or lower the signal. An outline of the steps: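 Bidirectional curve fitting against DMSO baseline yielded this endpoint, based on ELISA detection of TIMP-1 in primary human foreskin fibroblasts exposed to compound for 24 h.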

Read-out in test [2]: Monokine induced gamma interferon (MIG), CXCL9 (gene 4283)
The test is described as follows: BSK_hDFCGF_MIG: BioMAP Diversity Plus: hDFCGF Assay for Monokine induced gamma interferon (MIG) Biomarker Activity (AID 2283063). The note with it: primary human foreskin fibroblasts; actives raise or lower the signal. An outline of the steps:
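Endpoint derived by bidirectional fitting relative to DMSO; MIG quantified via ELISA in primary human foreskin fibroblasts harvested 24 h after dosing.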

Read-out in test [3]: Matrix Metallopeptidase 1 (MMP1), MMP1 (gene 4312)
Description: BSK_hDFCGF_MMP1: BioMAP Diversity Plus: hDFCGF Assay for Matrix Metallopeptidase 1 (MMP1) Biomarker Activity (AID 2283064). The note with it: primary human foreskin fibroblasts; actives raise or lower the signal. An outline of the steps: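 Primary human foreskin fibroblasts in the hDFCGF system were dosed with test chemical, and MMP1 was measured by ELISA 24 h later. Values come from bidirectional curve fitting against the DMSO baseline.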

Read-out in test [4]: Vascular cell adhesion molecule 1 (VCAM1), VCAM1 (gene 7412)
The test is described as follows: BSK_hDFCGF_VCAM1: BioMAP Diversity Plus: hDFCGF Assay for Vascular cell adhesion molecule 1 (VCAM1) Biomarker Activity (AID 2283065).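 As to AC50: VCAM-1 protein level quantified by ELISA after 24 h chemical exposure.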 The following applies: primary human foreskin fibroblasts; actives raise or lower the signal. An outline of the steps:
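Measured after 24 h chemical treatment of primary human skin fibroblasts, VCAM-1 was detected by ELISA and concentration-response analysed in both directions versus DMSO vehicle.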

Read-out in test [5]: Plasminogen activator inhibitor-1 (PAI1), SERPINE1 (gene 5054)
The test is described as follows: BSK_hDFCGF_PAI1: BioMAP Diversity Plus: hDFCGF Assay for Plasminogen activator inhibitor-1 (PAI1) Biomarker Activity (AID 2283066). The note with it: primary human foreskin fibroblasts; actives raise or lower the signal. An outline of the steps:
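Primary dermal fibroblasts (human foreskin), hDFCGF system; compound 24 h; PAI-1 by ELISA; bidirectional fit vs DMSO control.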

Read-out in test [6]: Intercellular Adhesion Molecule 1 (ICAM1), ICAM1 (gene 3383)
Description: BSK_KF3CT_ICAM1: BioMAP Diversity Plus: KF3CT Assay for Intercellular Adhesion Molecule 1 (ICAM1) Biomarker Activity (AID 2283067). The following applies: primary human keratinocytes with fibroblasts; actives raise or lower the signal. An outline of the steps: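 Bidirectional curve fitting against a DMSO baseline was applied to ICAM-1 ELISA signal from primary human skin co-cultures harvested 24 h after treatment, with SRB staining of parallel wells for overt cytotoxicity.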

Read-out in test [7]: Interferon-gamma inducible Protein 10 (IP10), CXCL10 (gene 3627)
The test is described as follows: BSK_KF3CT_IP10: BioMAP Diversity Plus: KF3CT Assay for Interferon-gamma inducible Protein 10 (IP10) Biomarker Activity (AID 2283068). The following applies: primary human keratinocytes with fibroblasts; actives raise or lower the signal. An outline of the steps:
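ELISA read-out of IP-10 after 24 h chemical dosing of human skin primary co-culture (keratinocytes, foreskin fibroblasts). Gain or loss of signal relative to DMSO, bidirectional curve fit.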

Test [8] can be described thus: BSK_KF3CT_SRB: Viability Assessment in the BioMAP Diversity Plus: KF3CT Assay (AID 2283069).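 Also: total protein by sulforhodamine B staining as a cytotoxicity measure; read 24 h after compound addition.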 The note with it: primary human keratinocytes with fibroblasts. An outline of the steps:
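Human primary keratinocyte plus foreskin fibroblast co-culture exposed to chemicals for 24 h. Total protein measured by 0.1% sulforhodamine B staining after 10% TCA fixation, read at 560 nm; bidirectional fitting versus DMSO baseline.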

Read-out in test [9]: Interleukin-1 alpha (IL1a), IL1A (gene 3552)
Description: BSK_KF3CT_IL1a: BioMAP Diversity Plus: KF3CT Assay for Interleukin-1 alpha (IL1a) Biomarker Activity (AID 2283070). The note with it: primary human keratinocytes with fibroblasts; actives raise or lower the signal. An outline of the steps:
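Human keratinocyte plus foreskin fibroblast primary co-culture, sampled 24 h after chemical dosing. IL-1a measured by ELISA; responses fitted bidirectionally against DMSO baseline (negative control), so gain or loss of signal both count.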

Read-out in test [10]: TIMP metallopeptidase inhibitor 2 (TIMP2), TIMP2 (gene 7077)
Description: BSK_KF3CT_TIMP2: BioMAP Diversity Plus: KF3CT Assay for TIMP metallopeptidase inhibitor 2 (TIMP2) Biomarker Activity (AID 2283071). The following applies: primary human keratinocytes with fibroblasts; actives raise or lower the signal. An outline of the steps:
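Cells: human keratinocytes co-cultured with foreskin fibroblasts. Treat with chemical, 24 h. Measure TIMP-2 by ELISA; fit curves bidirectionally vs DMSO baseline.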

Read-out in test [11]: Transforming growth factor beta 1 (TGFb1), TGFB1 (gene 7040)
The test is described as follows: BSK_KF3CT_TGFb1: BioMAP Diversity Plus: KF3CT Assay for Transforming growth factor beta 1 (TGFb1) Biomarker Activity (AID 2283072). The following applies: primary human keratinocytes with fibroblasts; actives raise or lower the signal. An outline of the steps:
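Primary human skin cells (keratinocytes, foreskin fibroblasts) were co-cultured, exposed to test chemical and sampled at 24 h. TGF-b1 levels were measured by ELISA and fitted bidirectionally relative to DMSO.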

Read-out in test [12]: C-C motif chemokine 2 (Homo sapiens) (UniProt P13500)
Description: BSK_KF3CT_MCP1: BioMAP Diversity Plus: KF3CT Assay for Monocyte Chemoattractant Protein 1 (MCP1/CCL2) Biomarker Activity (AID 2283073). The following applies: primary human keratinocytes with fibroblasts; actives raise or lower the signal. An outline of the steps:
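Biomarker MCP-1 is measured by ELISA in primary human keratinocytes co-cultured with foreskin fibroblasts, 24 h after chemical treatment; DMSO serves as the negative control and activity baseline.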

Read-out in test [13]: Matrix Metallopeptidase 9 (MMP9), MMP9 (gene 4318)
Description: BSK_KF3CT_MMP9: BioMAP Diversity Plus: KF3CT Assay for Matrix Metallopeptidase 9 (MMP9) Biomarker Activity (AID 2283074).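 As to AC50: MMP9 protein level quantified by ELISA in the co-culture.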 The following applies: primary human keratinocytes with fibroblasts; actives raise or lower the signal. An outline of the steps:
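Keratinocyte plus foreskin fibroblast human primary skin co-culture was dosed with chemical and MMP-9 was quantified by ELISA 24 h later. Bidirectional curve fitting used DMSO as negative control and activity baseline.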

Read-out in test [14]: urokinase plasminogen activator (uPA), PLAU (gene 5328)
The test is described as follows: BSK_KF3CT_uPA: BioMAP Diversity Plus: KF3CT Assay for urokinase plasminogen activator (uPA) Biomarker Activity (AID 2283075). The note with it: primary human keratinocytes with fibroblasts; actives raise or lower the signal. An outline of the steps: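 Human keratinocyte plus foreskin fibroblast primary co-culture exposed to chemical for 24 h. uPA levels were quantified by ELISA, and activity was fitted bidirectionally against a DMSO negative-control baseline.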

Read-out in another test: CD40, CD40 (gene 958)
Description: BSK_LPS_CD40: BioMAP Diversity Plus: LPS Assay for CD40 Biomarker Activity (AID 2283076). The note with it: primary human HUVEC with PBMC; actives raise or lower the signal. An outline of the steps: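 Using a multiplexed primary human co-culture (umbilical vein endothelium plus PBMC), CD40 was read by ELISA 24 h after dosing, with cytotoxicity tracked by sulforhodamine B staining of parallel cultures and activity fitted bidirectionally versus DMSO.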

Read-out in test [15]: E-selectin (Homo sapiens) (UniProt P16581)
Description: BSK_LPS_Eselectin: BioMAP Diversity Plus: LPS Assay for Eselectin Biomarker Activity (AID 2283077). The following applies: primary human HUVEC with PBMC; actives raise or lower the signal. An outline of the steps:
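Dose chemical onto LPS-driven HUVEC/PBMC co-culture; after 24 h, run ELISA for E-selectin; fit up- and down-going responses relative to DMSO control.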

Read-out in test [16]: Interleukin-8 (IL8), CXCL8 (gene 3576)
Description: BSK_LPS_IL8: BioMAP Diversity Plus: LPS Assay for Interleukin-8 (IL8) Biomarker Activity (AID 2283078). The note with it: primary human HUVEC with PBMC; actives raise or lower the signal. An outline of the steps: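 In this LPS system, chemical-treated human umbilical vein endothelium/PBMC co-cultures were harvested at 24 h for IL-8 ELISA.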

Test [17] in a line: BSK_LPS_SRB: Viability Assessment in the BioMAP Diversity Plus: LPS Assay (AID 2283079).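 Also: total protein by sulforhodamine B absorbance as a cytotoxicity measure; measured one day after compound addition.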 The note with it: primary human HUVEC with PBMC. An outline of the steps:
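Cytotoxicity endpoint in human endothelial–PBMC co-culture: 24 h exposure, then SRB (0.1%) staining, 560 nm read.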

Read-out in test [18]: Interleukin-1 alpha (IL1a), IL1A (gene 3552)
Description: BSK_LPS_IL1a: BioMAP Diversity Plus: LPS Assay for Interleukin-1 alpha (IL1a) Biomarker Activity (AID 2283080). The note with it: primary human HUVEC with PBMC; actives raise or lower the signal. An outline of the steps:
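Primary human HUVEC and PBMC co-culture stimulated with LPS is dosed and harvested at 24 h. Both increases and decreases in ELISA-measured IL-1a are scored relative to DMSO.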

Read-out in test [19]: Monocyte Chemoattractant Protein-1 (MCP1), CCL2 (gene 6347)
Description: BSK_LPS_MCP1: BioMAP Diversity Plus: LPS Assay for Monocyte Chemoattractant Protein-1 (MCP1) Biomarker Activity (AID 2283081). The following applies: primary human HUVEC with PBMC; actives raise or lower the signal. An outline of the steps: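 Values derive from bidirectional fitting against DMSO of ELISA-measured MCP-1 in a human primary endothelial and mononuclear cell co-culture, 24 h after chemical addition under LPS activation.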

E-selectin (Homo sapiens), sequence (P16581 whole entry, looked up): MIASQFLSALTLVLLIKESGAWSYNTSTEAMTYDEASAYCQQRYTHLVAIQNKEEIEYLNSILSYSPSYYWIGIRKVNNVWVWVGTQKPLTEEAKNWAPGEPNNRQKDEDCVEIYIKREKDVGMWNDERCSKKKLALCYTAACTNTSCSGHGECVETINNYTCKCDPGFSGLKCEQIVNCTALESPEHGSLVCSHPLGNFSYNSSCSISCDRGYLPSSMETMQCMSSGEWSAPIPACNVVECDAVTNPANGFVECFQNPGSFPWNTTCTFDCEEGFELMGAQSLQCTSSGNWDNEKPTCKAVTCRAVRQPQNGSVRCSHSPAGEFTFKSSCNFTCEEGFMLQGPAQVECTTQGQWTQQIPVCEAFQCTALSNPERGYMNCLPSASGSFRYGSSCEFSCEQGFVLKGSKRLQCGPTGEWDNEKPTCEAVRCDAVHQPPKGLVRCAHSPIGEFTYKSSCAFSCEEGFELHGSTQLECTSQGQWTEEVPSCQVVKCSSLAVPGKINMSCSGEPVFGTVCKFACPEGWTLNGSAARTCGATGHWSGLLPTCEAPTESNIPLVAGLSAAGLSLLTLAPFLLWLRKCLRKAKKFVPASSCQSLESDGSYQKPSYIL

On to `ClCCOCCCl`, for which the outcome in test [1], in [2], in test [3], in [4], in test [5] and in test [6] was inactive. Besides, the result in test [7], in test [8], in [9], in [10], in [11] and in [12] was inactive. The outcome in test [13] is “inactive”; in test [14], “inactive”; with CD40, CD40 (gene 958), “inactive”; in test [15] it was “inactive”; in test [16], “inactive”; in [17], “inactive”. Further, the result in test [18] was inactive.

For `[Cl-].[Cl-].[Hg+2]`, the AC50 in test [1] was 13.5 µM (active); in [2], 8.14 µM (active); in test [3], 11.8 µM (active); in test [4] it was 7.96 µM (active); in test [5] it was 12.2 µM (active); in [6] it was 20.8 µM (active). For the same molecule, the AC50 was 12.8 µM (active) in test [7]; 13.2 µM (active) in test [8]; 30.4 µM (active) in test [9]; 29.2 µM (active) in test [10]; 7.74 µM (active) in test [11]; 20 µM (active) in test [12]. Besides, the AC50 is 13.5 µM (active) in [13]; 13.1 µM (active) in test [14]; 38.8 µM (active) with CD40, CD40 (gene 958); 37 µM (active) in test [15]; 30.9 µM (active) in [16]; 20 µM (active) in [17]. For the same molecule, the outcome in [18] and in test [19] was inactive.

Take `OCCCBr`: the outcome in test [1], in test [2], in test [3], in test [4], in test [5] and in test [6] was inactive. The outcome in test [7], in [8], in test [9], in test [10], in test [11] and in test [12] was inactive. In addition, the outcome is “inactive” in [13]; “inactive” in test [14]; “inactive” with CD40, CD40 (gene 958); “inactive” in test [15]; “inactive” in test [16]; “inactive” in test [17]. For the same molecule, the outcome in test [18] and in test [19] was inactive.

With `CS(=O)(=O)NC(=O)c1cc(Oc2ccc(C(F)(F)F)cc2Cl)ccc1[N+](=O)[O-]`, the result in [1], in test [2], in test [3], in test [4], in test [5] and in test [6] was inactive. Further, the outcome in test [7], in test [8], in test [9], in test [10], in test [11] and in test [12] was inactive. In addition, the outcome is “inactive” in test [13]; “inactive” in test [14]; “inactive” with CD40, CD40 (gene 958); “inactive” in test [15]; “inactive” in [16]; “inactive” in test [17]. Moreover, the result in [18] and in test [19] was inactive.

Turning to `O=C(Oc1ccc(Br)cc1)N1CCN2CCC1CC2`, the outcome in test [1], in [2], in test [3], in [4], in test [5] and in [6] was inactive. For the same molecule, the result in test [7], in [8], in [9], in [10], in test [11] and in [12] was inactive. In addition, the outcome in test [13] is “inactive”; in [14] it was “inactive”; with CD40, CD40 (gene 958), “inactive”; in test [15] it was “inactive”; in [16] it was “inactive”; in test [17] it was “inactive”. In test [18], the result was inactive.

Take `O=[N+]([O-])c1ccc(Oc2ccc(Cl)cc2Cl)cc1`: the outcome in test [1], in [2], in test [5], in test [6], in test [7] and in test [8] was inactive. For the same molecule, the outcome in test [9], in test [10], in test [11], in [12], in test [14] and in test [15] was inactive. For the same molecule, the result in test [16] and in test [17] was inactive. Besides, the AC50 in test [3] is 10.2 µM (active); in test [4], 13.5 µM (active); in test [13] it was 8.09 µM (active); with CD40, CD40 (gene 958), 20 µM (active); in test [18], 27.2 µM (active).

In general, AC50 refers to the midpoint of the concentration-response curve, whichever way the signal moves.
